MARV entry inh = Marburg virus entry inhibition; 300,000 tested, 1.8% active; Marburg virus pseudotyped entry inhibition, cell reporter; Potency, µM (top dose mostly 37.8 µM), for the others: top-dose activity change, negative = inhibition, hits mostly inhibitors; calls by dose curve; tested in HEK293 cells; note: potency is the fitted concentration of half-maximal effect
VACV mCherry inh = vaccinia inhibition (mCherry reporter) | Vaccinia virus mCherry reporter infection, fluorescence | 310,000 tested, 0.63% active | Potency, µM (highest dose often 36.5 µM), for inactives: at the top dose activity change, negative = inhibition, usual class: inhibitors; calls by dose curve; tested in A549 cells; note: potency is the fitted concentration of half-maximal effect; nearly all actives have a fitted effect of over 35% in size
Lassa entry inh = Lassa virus entry inhibition | Lassa virus pseudotype entry inhibition, cell reporter | Potency, µM (highest dose often 37.9 µM), without a hit: top-dose activity change, negative = inhibition, hits mostly inhibitors | 300,000 tested, 1.2% active | AID 540256; calls by dose curve; tested in HEK293 cells; note: potency is the fitted concentration of half-maximal effect; nearly all actives have a fitted effect of over 50% in size
VACV Venus inh = inhibitors of vaccinia virus (Venus reporter); 330,000 tested, 0.46% active; Potency, µM (highest dose often 36.5 µM), for inactives: at the top dose activity change, negative = inhibition, actives largely listed as inhibitors; Vaccinia virus Venus reporter expression, fluorescence; calls by dose curve; tested in A549 cells; note: potency is the fitted concentration of half-maximal effect; nearly all actives have a fitted effect of over 30% in size
HCV inhibitor = inhibitors of hepatitis C virus infection; 340,000 tested, 3.4% active; Potency, µM (doses to about 41.8 µM), for inactives: at the top dose activity change, negative = inhibition, usual class: inhibitors; Huh7.5.1 HCVcc-Cre infection, luciferase reporter, 44 h; AID 651820; active = well fitted inhibition curve with a large enough effect; inconclusive = small, poorly fitted or top-dose-only effect, or another doubt; inactive = no such curve, though single readings can be large or run the other way; note: potency is the fitted concentration of half-maximal effect
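Reporter virus HCVcc-Cre (~0.5 moi) infects cells exposed to compound; seeding density 1,000 cells/well with 4 h settling beforehand. Luminescence, 15 sec read, taken 44 h post-infection following a 15 min RT substrate incubation.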
HCMV inh = blocks human cytomegalovirus replication; 410,000 tested, 4.5% active; activity change, negative = inhibition, % at 57.5 µM; HFF cells, HCMV-luciferase reporter, 72 h; active compounds read low; AID 1259415; in the data active = activity change below about -60%; inconclusive = no clear call, values can overlap the other calls; inactive = above about -39%
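Two compound doses tested in HFFs infected with HCMV-luciferase, MOI 1 PFU/cell, 72 h at 37C. Lysate luminescence read with OneGlo; data normalized against buffer-only and 10uM Salinomycin inhibitor controls.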
Active calls of the source: *; i = inactive; ? = inconclusive; . = not tested or not shown; ! = not active in a repeat; [ ] = another dose, or the depositor's remark. An excerpt weighted towards active compounds, which were near 7.8% of everything screened. % is set by controls: 0 for no effect and ±100 for the full control effect.

SMILES	MARV entry inh	VACV mCherry inh	Lassa entry inh	VACV Venus inh	HCV inhibitor	HCMV inh
Cc1ccc(SCc2nc(N)nc(Nc3ccccc3C)n2)c(C)c1	-1%	.	-16%	.	?	-61*
COc1cc(NC(=O)COC(=O)/C=C/c2ccccc2Cl)cc(OC)c1	15%	-17%	?	-1%	-27%	-103*
CC(C)c1ccc(S(=O)(=O)N2CCN(C(C)C(=O)N3CCCC3)CC2)cc1 (centres undefined)	18%	-16%	?	-17%	19%	-70*
CCc1ccccc1NC(=O)Cn1c(=O)n(-c2ccc(C)cc2)c(=O)c2c1c1cc(C)ccc1n2C	.	-11%	1%[46.1 µM]	-2%	.	16
COc1ccc(CC(=O)Nc2c(C(=O)N3CCN(c4ccccc4F)CC3)oc3ccccc23)cc1OC	?	?	?	-27%	.	-32
COC(=O)c1ccc(NC(=O)CC2C(=O)N(c3cccc(OC)c3)C(=O)N2Cc2cccs2)cc1 (centres undefined)	.	-4%	?	-4%	.	-26
COC(=O)c1ccccc1NC(=O)Cn1c(=O)n(-c2cccc(OC)c2)c(=O)c2c(C)c(C(=O)N(C)C)sc21	.	-25%	1%[46.1 µM]	-27%	.	95
CCC1CN(C(=O)N2CCC(C(=O)NCCCc3ccccc3)CC2)c2ccccc2O1 (centres undefined)	.	-6%	-27%[46.1 µM]	-12%	.	21
CCOc1ccc(Nc2nc(-c3cccc(Cl)c3)c3c(n2)-c2ccccc2OC3)cc1	-1%[46.1 µM]	-12%	14%[46.1 µM]	-14%	.	-75*
Cc1ccc(NC(=O)Cn2nc(N3CCN(c4ccccc4)CC3)ccc2=O)cc1F	.	-20%	-23%[46.1 µM]	-10%	.	3
O=c1c2ccccc2nc2n1C(CBr)CS2 (centres undefined)	?	.	11%	.	11%	-32
CCOc1ccccc1NC(=O)Cn1nnc(-c2ccc(OCC)c(OCC)c2)n1	?	?	?	?	8.9µM*	11
COC(=O)C1=C(C)N(Cc2cccc(C(F)(F)F)c2)C(=NCc2ccc(C(F)(F)F)cc2)NC1c1cccc(F)c1 (centres undefined)	.	.	.	.	.	-99*
CS(=O)(=O)N1CCc2cc(C(=O)Nc3cccc(F)c3)ccc21	?	3%	6%[46.1 µM]	-7%	.	67
COc1ccc(Cn2c(SCC#N)nc3ccc(N4CCOCC4)cc3c2=O)cc1	-14%[46.1 µM]	-23%	-16%	-12%	5µM*	69
C/C(=N\Nc1cc(C)nc(-c2ccccc2)n1)c1cccc([N+](=O)[O-])c1	.	.	.	.	?	-2
CCC(C)NC(=O)c1c(C)oc2nc(C)nc(N3CCOCC3)c12 (centres undefined)	.	-9%	11%[46.1 µM]	-9%	.	6
COc1cc2c(cc1OC)C(c1ccc(-c3cc(Cl)ccc3Cl)o1)=NCC2	?	-22%	?	-16%	?	.
c1ccc(COCCN2CCN(CCOCc3ccccc3)CC2)cc1	?	.	-3%	.	-21%	-3
Cc1cc(C)n(C[C@@H]2CC(=O)N(c3cc(Cl)cc(Cl)c3)C2=O)n1	4%	.	.	.	.	.
C[C@@H]1[C@@H](c2ccccc2)Cc2nc3ccccc3nc2C[C@H]1C(=O)N1CCCC1	-15%[14.2 µM]	.	.	.	.	.
N#Cc1ccc(CSc2nnc(-c3c[nH]c4ccccc34)n2-c2ccccc2)cc1	2.5µM*	?	?	?	?	-64*
COc1cc(NC(=O)CSC2=Nc3ccccc3N=C(c3ccc(F)cc3)C2)cc(OC)c1	.	-9%	15%[46.1 µM]	-7%	.	-6
Cc1ccc(C(=O)N2CC(=O)Nc3ccc(Br)cc3C2c2ccc(F)cc2)cc1C (centres undefined)	?	-17%	?	-18%	.	-31
O=S(=O)(c1cccc2c(Cl)cccc12)N1CCCNCC1	8.9µM*!	-48%	-9%	-44%	.	.
SMILES	MARV entry inh	VACV mCherry inh	Lassa entry inh	VACV Venus inh	HCV inhibitor	HCMV inh
CCSc1ccc2nnc(-c3cccc(F)c3)n2n1	-15%	.	-1%	.	?	-64*
C/C(=N\NC(=O)c1ccc(NS(=O)(=O)c2cccs2)cc1)c1cccs1	3%[46.1 µM]	0%	18%	-2%	-21%	-83*
CCN(CC)CCn1c2c(c(SCC(=O)Nc3ccc(C)c(F)c3)nc1=O)CCC2	16%	-15%	-19%	-11%	-29%[8.37 µM]	-99*
COc1cccc(/C=N\NC(=O)c2ccc(Cn3cc(Br)c([N+](=O)[O-])n3)o2)c1O	4µM*	1.3µM*	6.3µM*	?	2.8µM*	-81*
CCOc1ccc(Nc2oc(-c3ccc(COc4ccccc4C)o3)nc2C#N)cc1	3%[46.1 µM]	-27%	3%[46.1 µM]	-18%	.	-71*
CCOc1ccc(C(=O)Nc2ccccc2OCc2cc(=O)n3ccccc3n2)cc1	.	-12%	13%[46.1 µM]	-21%	.	20
O=C(Cn1c(=O)nc(-c2ccccc2)c2ccccc21)NCc1ccc(Cl)cc1	.	-9%	?	-21%	.	-94*
O=C1CN(S(=O)(=O)c2ccccc2)C[C@H]2[C@H](c3ccc(Br)cc3)[C@H](CO)N12	.	.	.	.	.	-24
Cc1ccc(CCNC(=O)c2ccc(NC(=O)N3CCSc4ccccc43)cc2)cc1	2%[46.1 µM]	0%	?	-4%	.	-2
CC(C)NC(=O)CCSc1nc(-c2ccc3c(c2)OCO3)cc(C(F)(F)F)n1	13%[46.1 µM]	-10%	?	-11%	.	-24
COc1ccc(CC(=O)Nc2cc(Cl)ccc2N2CCCC2)cc1	?	-21%	-15%	-11%	?	-63*
CCOc1cc(NS(=O)(=O)CC)c(OCC)cc1NC(=O)c1ccco1	?	.	1%	.	?	-77*
Cc1ccc(NC(=O)C2CCN(c3nc4ccccc4[nH]3)CC2)cc1Cl	.	i	-19%[46.1 µM]	-18%	.	0
COc1c(Cl)cc(C(=O)Nc2cccc(-c3nc4ccccc4[nH]3)c2)cc1Cl	.	-5%	?	-21%	.	?
CCc1ccc(-n2nc(CO)c(C(=O)NCCCc3ccccc3)n2)cc1	9%[46.1 µM]	3%	8%[46.1 µM]	-8%	.	47
CC(C)CC1c2[nH]c3ccccc3c2CCN1C(=O)c1cnccn1 (centres undefined)	2.8µM*	-23%	?	20%	-6%	2
CCN(CC)S(=O)(=O)c1ccc(-c2nnc(SCc3nnc(-c4ccc(C)cc4)o3)n2CC)cc1	0%	.	2%	.	19%	?
Cc1nn2c(C)c(C(=O)N3CCN(c4ccc(Cl)cc4)CC3)cnc2c1-c1ccc(F)cc1	.	-7%	11%[46.1 µM]	-15%	.	-7
Cc1ccc(S(=O)(=O)N2CCN(C(=O)c3ccc(S(=O)(=O)N4CCCC4)cc3)CC2)cc1	.	.	.	.	3%	11
COc1ccc(OC)c(C(=O)/C=C/c2cccnc2)c1	?	?	?	-25%	?	-100*
CC(C)c1ccc(NC(=O)C2C3C=CC4(O3)C2C(=O)N(CCCN2CCCCC2)C4C(=O)NC2CCCCC2)cc1 (centres undefined)	3%[46.1 µM]	7%	.	-3%	-14%	-77*

From PubChem BioAssay
